Compound activity deposited in PubChem BioAssay by Johns Hopkins Ion Channel Center.
An excerpt weighted towards active compounds, which were near 2.3% of everything screened.
TMEM16A act = activates or potentiates the mouse TMEM16A chloride channel. HEK293 TMEM16A/YFP-H148Q/I152L, iodide quench fluorescence; hits give low values. B-score at 10 µM. 340,000 tested, 0.3% active;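 active = fluorescence-ratio B-score plate-corrected deviation score at least 3 library SD below zero, with starting fluorescence score within 5 deviations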;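 note: channel opened by trigger with iodide after compound preincubation; score built on the fluorescence ratio of max minus min over baseline; more negative score means more quench and so TMEM16A activation or potentiation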
Target sequence (Q8BHY3 whole entry, looked up): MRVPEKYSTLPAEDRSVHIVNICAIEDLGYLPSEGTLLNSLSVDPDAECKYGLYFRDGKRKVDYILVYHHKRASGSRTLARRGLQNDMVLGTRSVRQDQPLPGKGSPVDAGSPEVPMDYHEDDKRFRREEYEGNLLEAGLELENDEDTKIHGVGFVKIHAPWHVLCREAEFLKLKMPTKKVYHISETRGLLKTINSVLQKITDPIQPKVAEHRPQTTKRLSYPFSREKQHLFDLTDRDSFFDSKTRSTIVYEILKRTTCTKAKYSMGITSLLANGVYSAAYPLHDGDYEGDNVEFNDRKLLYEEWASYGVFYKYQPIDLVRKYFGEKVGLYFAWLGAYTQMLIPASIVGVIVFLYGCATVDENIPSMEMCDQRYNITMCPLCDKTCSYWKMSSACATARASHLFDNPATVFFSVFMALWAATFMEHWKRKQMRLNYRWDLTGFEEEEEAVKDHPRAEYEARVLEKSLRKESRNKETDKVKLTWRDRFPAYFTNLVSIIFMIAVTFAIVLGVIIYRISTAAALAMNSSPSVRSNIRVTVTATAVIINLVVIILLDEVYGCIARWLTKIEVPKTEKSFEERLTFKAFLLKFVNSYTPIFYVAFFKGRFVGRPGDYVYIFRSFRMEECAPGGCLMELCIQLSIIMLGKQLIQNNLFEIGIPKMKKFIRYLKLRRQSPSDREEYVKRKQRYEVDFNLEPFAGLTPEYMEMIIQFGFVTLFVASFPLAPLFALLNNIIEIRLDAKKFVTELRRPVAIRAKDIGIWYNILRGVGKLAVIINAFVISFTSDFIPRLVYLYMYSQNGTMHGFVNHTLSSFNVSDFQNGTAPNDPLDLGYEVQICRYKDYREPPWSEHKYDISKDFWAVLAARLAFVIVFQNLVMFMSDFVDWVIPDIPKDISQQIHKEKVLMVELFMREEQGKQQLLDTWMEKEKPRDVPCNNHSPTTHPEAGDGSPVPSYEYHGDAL
CHT PAM = human CHT allosteric activation. AID 488977. CHT-expressing cells, membrane potential dye, choline EC20; hits give high values; LV-AA mutant CHT in HEK293 cells. 310,000 tested, 0.49% active. Q9GZV3. B-score at 10 µM;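 active = initial fluorescence not abnormally high and integrated response B-score, plate-corrected, over 3 SD above library mean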
CHT block = human CHT choline transport inhibition. Q9GZV3. B-score at 10 µM. 310,000 tested, 0.86% active. CHT-expressing cells, membrane potential dye, choline response; hits give low values;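 active = B-score over 3 SD under the library average, and starting fluorescence ratio not unusually high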;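 note: choline stimulus applied at its EC90 after an EC20 pre-addition; B-score computed on integrated fluorescence ratio after choline addition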
ANO1 block = blocks the mouse calcium-activated chloride channel TMEM16A; Q8BHY3; HEK293 TMEM16A/YFP iodide influx fluorescence, ionomycin; normalized B-score (activity score, 25-100; higher = stronger inhibition) at 10 µM; 310,000 tested, 1.2% active; AID 588511;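 active = ratio plate-corrected score three or more library SD toward inhibition, starting fluorescence score within five deviations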;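 note: score derived from kinetic fluorescence span divided by baseline fluorescence per well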
Active calls of the source: *; i = inactive; . = no result shown.

SMILES	TMEM16A act	CHT PAM	CHT block	ANO1 block
COc1ccc(-n2nc(C(=O)NCC(=O)Nc3cccc(Cl)c3)c3ccccc3c2=O)cc1OC	i	i	i	25*
CNC[C@H](CC1CCCCC1)NC[C@H](Cc1ccccc1)NCCC12CC3CC(CC(C3)C1)C2	i	i	i	100*
Cc1ccc(C)c2[nH]c(=O)c(CCNC(=O)CCc3ccccc3)cc12	i	i	i	i
COc1c2c(cc3oc(CO[C@@H]4O[C@H](CO)[C@@H](O)[C@H](O)[C@H]4O)cc(=O)c13)O[C@H](C(C)(C)O)C2	i	.	.	.
CCC1CCCCN1C(=O)c1cccc(S(=O)(=O)Nc2cc(C(F)(F)F)ccc2Cl)c1 (configuration not stated)	i	i	i	25*
O=C(NC(=S)NNC(=O)c1cccs1)c1ccccc1	i	i	i	i
O=Cc1nccc2ccccc12	-6.51*	.	.	.
COCCOC(=O)C1=C(C)N(Cc2ccccc2)C(=O)NC1c1ccc(OC)cc1 (configuration not stated)	i	i	i	100*
COc1ccc(Nc2nc3nonc3nc2N2CCCCC2)cc1	i	i	i	i
CN1CCN(S(=O)(=O)c2cccc(C(=O)NC3CCCC3)c2)CC1	i	i	i	i
COc1cccc(C2=CC(c3ccc(N(C)C)cc3)n3ncnc3N2)c1 (configuration not stated)	.	i	-9.27*	i
N#Cc1c(-c2ccccc2)nc(-c2cccnc2)[nH]c1=O	i	i	i	i
COc1ccc(OC)c2sc(N(CCN(C)C)C(=O)/C=C/c3cccs3)nc12	-31.6*	i	i	i
CCCc1cc(NCc2ccccn2)n2c(nc3ccccc32)c1C#N	i	i	i	i
COc1ccc(S(=O)(=O)C(C#N)c2nc3ccccc3nc2N2CCCCC2)cc1 (configuration not stated)	i	i	i	100*
CN(C)CCCN(C(=O)COc1ccccc1)c1nc2ccc(Cl)cc2s1	-6.02*	i	i	i
NC(=O)c1cc2cc(Br)ccc2oc1=NCc1ccccc1	-8.53*	i	i	i
COc1ccc(NC(=O)CC(C)NCCCN2CCCC2=O)cc1 (configuration not stated)	i	i	i	i
Cn1c(=O)c(/C=C/c2ccc(F)cc2)nc2ccccc21	-7*	.	.	.
CCCSc1nnc(CSc2nc3ccccc3s2)n1-c1ccccc1	i	i	i	100*
CN(Cc1ccc(Cl)cc1)C(=O)COC(=O)c1ccc(-c2ccc(O)cc2)cc1	i	.	.	.
O=C(Nc1nnc(SCc2ccccc2Cl)s1)C1COc2ccccc2O1 (configuration not stated)	i	i	i	25*
CNC(=O)COC(=O)c1ccc(Cl)c(S(N)(=O)=O)c1	i	i	i	i
CCOC(=O)c1c(CN2CCCCC2)n(C)c2cc(Br)c(O)c(CN(C)C)c12	i	10.6*	i	i
CC(C)NS(=O)(=O)c1ccc(NC(=O)C(C)Oc2ccc(C(=O)c3ccccc3)cc2)cc1 (configuration not stated)	i	i	i	100*
SMILES	TMEM16A act	CHT PAM	CHT block	ANO1 block
O=C(COc1cc(Cl)ccc1Cl)N1CCNC1=O	i	.	.	.
O=C1C2CC=CCC2C(=O)N1c1nccs1 (configuration not stated)	i	.	.	.
CCn1c(CC(=O)Nc2ccccc2C)nnc1SCC(=O)NC1CCCC1	i	i	i	i
Cc1cc(NC(=O)CSc2nc(-c3ccco3)cc(C(F)(F)F)n2)n(-c2ccccc2)n1	i	i	i	i
COc1ccc(CC2(CO)CCN(Cc3cnn(-c4ccccc4)c3)CC2)cc1	i	i	i	i
Cc1[nH]n(-c2ccccc2)c(=O)c1C(C[N+](=O)[O-])c1ccc(Br)cc1 (configuration not stated)	i	i	i	25*
CCSc1nc2c(c(=O)[nH]c(=O)n2C)n1CC(O)COc1ccccc1C (configuration not stated)	-4.57*	i	i	i
Cc1cccc(CCN2C(N(C)C)=NC[C@@H]2Cc2ccccc2)c1	i	.	.	.
c1ccc(CCNc2cnccn2)cc1	-4.68*	i	i	i
CNC[C@H](Cc1ccccc1)NC[C@@H](Cc1cccc2ccccc12)NCCc1ccc(C)cc1	i	i	i	100*
CCOC(=O)c1c(CN2CCN(CCO)CC2)n(C)c2cc(Br)c(OC)cc12	i	7.72*	i	i
CN1CCN(c2nc3c(c(=O)[nH]c(=O)n3C)n2Cc2cccc(Br)c2)CC1	i	i	i	i
CN(CC(=O)Nc1ccc(Cl)c(Cl)c1)C(=O)C1CCC1	i	.	.	.
CCN(C(=O)COC(=O)c1cc2ccccc2cc1OC)c1c(N)n(Cc2ccccc2)c(=O)[nH]c1=O	i	.	.	.
CCn1c(CNC(=O)Cc2ccc(OC)cc2)nnc1SCC(=O)c1ccccc1	-34.7*	.	.	.
CC(=NNC(=O)CSCC(=O)NN=C(C)c1ccccc1)c1ccccc1	i	.	.	.
COc1ccc(C(CNC(=O)CCC(=O)c2ccc(C)s2)N2CCOCC2)cc1 (configuration not stated)	i	.	.	.
CN(C)c1ccc(-c2nnc(-c3ccccc3F)o2)cc1	i	i	i	i
Cc1ccc(S(=O)(=O)NCC(c2ccco2)N2CCc3ccccc3C2)cc1 (configuration not stated)	i	i	i	25*
Cc1ccc2c(c1)C(=O)CC(c1ccccc1)S2 (configuration not stated)	i	.	.	.
Fc1ccccc1C1c2cccn2CCN1C(=S)Nc1ccc(Br)cc1 (configuration not stated)	-4.58*	i	i	i
CCN(C(=O)c1cc(S(=O)(=O)N2CCOCC2)cn1C)c1cccc(C)c1	i	i	i	100*
COc1ccccc1N1CCN(C(=O)c2cccc(S(=O)(=O)NCc3cccnc3)c2)CC1	i	.	.	.
COc1cccc(NC(=O)N2CCC(NC(=O)C(Cc3ccccc3F)NC(C)=O)CC2)c1 (configuration not stated)	i	i	i	i
CC(=O)Oc1ccc2nc(-c3cccs3)oc(=O)c2c1	i	i	i	i
Cc1cccc(OCCNS(=O)(=O)c2ccc(Cl)cc2)c1	i	.	.	.
C/C=C1\COC(C(=O)NCc2ccncc2)(C(F)(F)F)C=C1C=C1CCCCC1 (configuration not stated)	i	i	i	i
CCOc1ccccc1NC(=S)NCCc1ccccc1	-5.24*	i	i	i
COc1ccc(Cl)cc1NC(=S)NCCSc1ccc(C)cc1	i	i	i	100*
